The text below walks through data of the supplement of paper PMC11732987, “Enantioselective OTUD7B fragment discovery through chemoproteomics screening and high-throughput optimisation” (Communications Chemistry, 2025).

Each structure is given as a SMILES string. Values without a mark were called inactive.

Common to all, as to assay: log2 ratio of Biotin-Ahx-Ub-VS probe labelling (fragment/DMSO); higher = less target engagement (more negative = stronger competition), active = hit call of the paper (q ≤ 0.05, log2 ratio ≤ -1)
Common to all, as to conditions: compound concentration: 200 uM; treatment time: 3 h

For one assay, the target named is T1, OTUD6B (UniProt Q8N6M0).
T1 sequence (whole entry): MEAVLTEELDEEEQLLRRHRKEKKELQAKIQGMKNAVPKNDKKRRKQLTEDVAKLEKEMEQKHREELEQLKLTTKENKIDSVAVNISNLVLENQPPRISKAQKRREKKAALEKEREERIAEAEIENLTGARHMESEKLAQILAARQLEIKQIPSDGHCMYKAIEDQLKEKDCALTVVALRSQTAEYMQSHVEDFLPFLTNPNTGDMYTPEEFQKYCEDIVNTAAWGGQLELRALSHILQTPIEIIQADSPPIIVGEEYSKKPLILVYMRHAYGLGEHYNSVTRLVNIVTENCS
The procedure, abridged:
(§1)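 Global-median-normalised Spectronaut label-free quantities were compared by unpaired t-test, and values are average log2 ratios of fragment over vehicle. Only proteins with ≥2 unique peptides were used. HEK293T lysate (495 µg per sample) was treated in triplicate with fragment at 200 µM or vehicle for 3 h and then with Biotin-Ahx-Ub-VS at 0.5 µM final for 1 h. Labelled DUBs were then NeutrAvidin-enriched, digested with LysC and trypsin, and run by diaPASEF LC-MS/MS.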

The target in a further assay is T2, OTUD7B (UniProt Q6GQQ9).
T2 sequence (whole entry): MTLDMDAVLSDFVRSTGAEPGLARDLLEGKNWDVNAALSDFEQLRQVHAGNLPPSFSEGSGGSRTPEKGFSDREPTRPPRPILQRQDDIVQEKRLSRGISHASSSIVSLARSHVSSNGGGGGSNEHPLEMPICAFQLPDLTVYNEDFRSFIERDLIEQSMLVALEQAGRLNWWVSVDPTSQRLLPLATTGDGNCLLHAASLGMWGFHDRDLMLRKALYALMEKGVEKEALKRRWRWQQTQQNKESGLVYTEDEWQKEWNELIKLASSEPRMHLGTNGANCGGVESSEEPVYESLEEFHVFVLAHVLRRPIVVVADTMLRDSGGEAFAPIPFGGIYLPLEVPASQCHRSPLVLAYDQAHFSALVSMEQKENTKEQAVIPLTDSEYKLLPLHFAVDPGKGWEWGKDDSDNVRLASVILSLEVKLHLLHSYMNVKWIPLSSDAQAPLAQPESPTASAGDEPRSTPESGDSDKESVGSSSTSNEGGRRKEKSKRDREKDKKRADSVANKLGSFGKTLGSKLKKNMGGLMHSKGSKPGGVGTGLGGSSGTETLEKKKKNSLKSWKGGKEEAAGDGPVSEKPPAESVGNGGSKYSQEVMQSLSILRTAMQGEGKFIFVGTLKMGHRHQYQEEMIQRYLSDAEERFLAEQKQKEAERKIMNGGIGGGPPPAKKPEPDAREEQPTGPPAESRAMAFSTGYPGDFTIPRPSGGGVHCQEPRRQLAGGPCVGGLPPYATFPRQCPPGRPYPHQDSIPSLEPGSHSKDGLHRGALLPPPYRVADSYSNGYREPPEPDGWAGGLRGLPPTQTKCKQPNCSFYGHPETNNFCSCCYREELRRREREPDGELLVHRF
In a few lines: as §1

The target of the next assay is PRPF8 (UniProt Q6P2Q9). The procedure, abridged:
as §1

The target in a further assay is T3, PSMD7 (UniProt P51665).
T3 sequence (whole entry): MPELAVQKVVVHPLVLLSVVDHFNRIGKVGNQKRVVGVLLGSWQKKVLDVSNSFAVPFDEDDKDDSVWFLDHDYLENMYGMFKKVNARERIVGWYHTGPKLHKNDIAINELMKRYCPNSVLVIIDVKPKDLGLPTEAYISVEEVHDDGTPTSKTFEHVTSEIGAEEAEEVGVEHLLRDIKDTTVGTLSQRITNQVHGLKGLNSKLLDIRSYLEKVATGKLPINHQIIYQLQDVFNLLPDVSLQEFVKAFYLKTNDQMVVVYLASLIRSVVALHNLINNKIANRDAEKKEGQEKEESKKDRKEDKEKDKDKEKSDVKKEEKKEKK
In a few lines:
as §1

The next assay addresses UCHL1 (UniProt P09936). In a few lines:
as §1

In a further assay the target is T4, UCHL3 (UniProt P15374).
T4 sequence (whole entry): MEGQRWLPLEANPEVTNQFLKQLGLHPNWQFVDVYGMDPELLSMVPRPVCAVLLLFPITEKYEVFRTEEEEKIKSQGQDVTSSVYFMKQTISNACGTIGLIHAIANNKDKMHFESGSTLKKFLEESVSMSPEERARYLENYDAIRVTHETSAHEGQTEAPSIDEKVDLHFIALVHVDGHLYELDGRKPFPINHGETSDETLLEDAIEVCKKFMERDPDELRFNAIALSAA
The procedure, abridged: as §1

The target in a further assay is T5, UCHL5 (UniProt Q9Y5K5).
T5 sequence (whole entry): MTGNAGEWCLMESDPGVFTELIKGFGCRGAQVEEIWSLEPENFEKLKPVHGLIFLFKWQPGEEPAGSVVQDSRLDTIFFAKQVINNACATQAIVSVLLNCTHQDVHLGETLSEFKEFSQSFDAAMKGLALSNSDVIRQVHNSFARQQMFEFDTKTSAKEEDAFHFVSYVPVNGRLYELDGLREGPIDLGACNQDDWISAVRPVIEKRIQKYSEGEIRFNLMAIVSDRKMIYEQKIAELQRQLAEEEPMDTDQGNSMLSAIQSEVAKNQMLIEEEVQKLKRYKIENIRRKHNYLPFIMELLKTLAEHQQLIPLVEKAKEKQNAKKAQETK
In a few lines: as §1

In another assay the target is USP10 (UniProt Q14694). In a few lines:
as §1

The target of a further assay is T6, USP15 (UniProt Q9Y4E8).
T6 sequence (whole entry): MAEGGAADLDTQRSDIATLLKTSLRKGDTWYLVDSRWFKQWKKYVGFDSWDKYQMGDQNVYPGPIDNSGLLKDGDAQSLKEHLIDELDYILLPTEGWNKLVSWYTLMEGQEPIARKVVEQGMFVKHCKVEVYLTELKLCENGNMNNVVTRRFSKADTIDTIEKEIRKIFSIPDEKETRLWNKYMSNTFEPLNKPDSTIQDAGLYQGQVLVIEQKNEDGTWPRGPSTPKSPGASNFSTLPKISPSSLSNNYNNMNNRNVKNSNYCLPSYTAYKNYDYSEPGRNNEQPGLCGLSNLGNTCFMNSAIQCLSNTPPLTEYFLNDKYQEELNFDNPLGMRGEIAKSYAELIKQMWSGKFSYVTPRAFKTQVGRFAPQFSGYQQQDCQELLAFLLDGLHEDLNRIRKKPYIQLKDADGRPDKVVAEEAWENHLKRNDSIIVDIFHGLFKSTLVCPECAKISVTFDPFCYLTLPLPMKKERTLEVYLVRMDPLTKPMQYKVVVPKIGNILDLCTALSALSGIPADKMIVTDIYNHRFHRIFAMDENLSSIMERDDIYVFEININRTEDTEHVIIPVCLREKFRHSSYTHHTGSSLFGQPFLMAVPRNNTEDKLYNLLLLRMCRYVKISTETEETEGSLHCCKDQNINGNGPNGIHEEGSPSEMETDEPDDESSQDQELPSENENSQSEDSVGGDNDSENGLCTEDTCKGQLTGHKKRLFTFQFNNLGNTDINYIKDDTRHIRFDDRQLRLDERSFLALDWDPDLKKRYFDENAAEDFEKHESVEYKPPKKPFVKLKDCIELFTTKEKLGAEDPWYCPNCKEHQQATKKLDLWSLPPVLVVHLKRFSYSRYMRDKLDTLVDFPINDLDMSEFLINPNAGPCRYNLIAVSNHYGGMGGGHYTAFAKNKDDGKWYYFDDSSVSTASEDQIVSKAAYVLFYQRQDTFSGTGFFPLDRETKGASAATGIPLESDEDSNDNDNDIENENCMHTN
The procedure, abridged:
as §1

Sequence of USP10 (Q14694 whole entry): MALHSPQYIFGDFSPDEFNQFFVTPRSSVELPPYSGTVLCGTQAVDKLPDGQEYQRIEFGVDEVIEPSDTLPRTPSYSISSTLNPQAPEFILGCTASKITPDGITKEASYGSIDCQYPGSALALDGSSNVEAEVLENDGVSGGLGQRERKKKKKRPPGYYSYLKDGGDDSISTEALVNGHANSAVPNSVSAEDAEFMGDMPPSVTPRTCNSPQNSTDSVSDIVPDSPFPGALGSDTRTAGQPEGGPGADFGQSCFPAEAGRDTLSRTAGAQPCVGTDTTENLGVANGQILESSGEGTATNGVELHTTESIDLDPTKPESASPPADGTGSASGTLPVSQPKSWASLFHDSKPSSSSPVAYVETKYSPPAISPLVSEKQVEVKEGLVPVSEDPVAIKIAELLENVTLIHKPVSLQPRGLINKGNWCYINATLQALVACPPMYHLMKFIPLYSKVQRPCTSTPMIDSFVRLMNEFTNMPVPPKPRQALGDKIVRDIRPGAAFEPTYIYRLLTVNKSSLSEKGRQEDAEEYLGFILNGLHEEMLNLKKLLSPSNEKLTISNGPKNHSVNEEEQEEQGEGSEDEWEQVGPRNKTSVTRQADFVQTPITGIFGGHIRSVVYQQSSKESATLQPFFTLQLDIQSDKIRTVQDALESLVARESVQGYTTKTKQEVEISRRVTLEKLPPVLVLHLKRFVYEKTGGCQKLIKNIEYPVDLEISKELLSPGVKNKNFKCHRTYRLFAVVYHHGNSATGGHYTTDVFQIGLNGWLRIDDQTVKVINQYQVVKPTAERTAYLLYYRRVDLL
Sequence of UCHL1 (P09936 whole entry, looked up): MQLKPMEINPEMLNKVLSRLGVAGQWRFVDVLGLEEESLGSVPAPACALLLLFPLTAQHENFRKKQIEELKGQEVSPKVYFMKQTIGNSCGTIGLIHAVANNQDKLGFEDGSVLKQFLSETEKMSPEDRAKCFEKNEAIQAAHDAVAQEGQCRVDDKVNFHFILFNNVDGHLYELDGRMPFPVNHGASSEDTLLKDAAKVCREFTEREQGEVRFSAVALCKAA

Consider `O=C(CCl)NCc1ccc(N2CCOCC2)c(F)c1`, for which the “log2 ratio of Biotin-Ahx-Ub-VS probe labelling” value with OTUD6B is 0.111; with OTUD7B, -0.497; in the assay with PRPF8 it was -0.0572; with PSMD7 it was 0.0258; in the assay with UCHL1, -1.41 (active); with UCHL3 it was 0.309. For the same molecule, the “log2 ratio of Biotin-Ahx-Ub-VS probe labelling” value with UCHL5 is -0.0833; with USP10, -0.131; in the assay with USP15, -0.0773.
